Test results from PubChem BioAssay (NCATS).
Records with an inconclusive call do not appear. Activity calls are given as the source filed them. Calls follow the shape of the dose curve; as a rule, active = well fitted inhibition curve with a large enough effect; inconclusive = small, poorly fitted or top-dose-only effect; inactive = flat fitted curve, though single readings scatter.

What follows are compounds tested against Glutathione peroxidase 1 (Homo sapiens) (UniProt P07203) (assay: Primary qHTS Assay for Inhibitors of Recombinant Selenoprotein Glutathione Peroxidase 1 (GPX1) (AID 1845191; also: nearly all actives have a fitted effect of over 65% in size)). Details: recombinant GPX1, GR-coupled NADPH fluorescence, 15 min; series mostly up to 48.8 µM; activity, negative = inhibition: at the top concentration.
In short: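 GR-coupled assay: compounds preincubated 30 min at room temperature with GPX1, then reaction started with CHP; final 10 nM GPX1, 1 mM GSH, 0.5 mM CHP, 0.5 mM NADPH, 100 nM GR, 0.01% BSA, pH 7.5 Tris buffer. NADPH fluorescence (340/450 nm) read at 0 and 15 min.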
% is scaled to controls: 0 for no effect and ±100 for the full control effect; potency is read from the fitted curve at half-maximal effect.

Chain of Glutathione peroxidase 1 (Homo sapiens) (P07203 whole entry, looked up): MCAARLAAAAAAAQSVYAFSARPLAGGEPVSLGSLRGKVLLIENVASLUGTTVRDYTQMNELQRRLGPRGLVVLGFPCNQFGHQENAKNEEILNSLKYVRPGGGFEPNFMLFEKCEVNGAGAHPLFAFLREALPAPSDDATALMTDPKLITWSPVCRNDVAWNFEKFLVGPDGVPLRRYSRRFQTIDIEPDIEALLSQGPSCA

| SMILES | activity, negative = inhibition | Potency | outcome |
| --- | --- | --- | --- |
| CC1(C)CCCC2(C)C1C(O)C=C(CO)C2(O)CO (configuration not stated) | -8.26% (inactive) |  |  |
| COc1ccc(Cl)c(Nc2nc3ccccc3nc2NS(=O)(=O)c2cccc(NC(=O)C(C)(C)N)c2)c1 |  | inactive |  |
| COC(=O)c1ccnc(-c2cc(C(=O)NCCc3ccccc3)ccn2)c1 | -11.5% (inactive) |  |  |
| CCC(C)/C=C(C)/C=C/c1cc2c(cn1)C(=O)C(C)(OC(C)=O)C(O)=C2Cl (configuration not stated) | 0.998% [at 27.7 µM] (inactive) |  |  |
| COc1cc(O)c2c(c1)C1=CC(O)C(O)CC1(C)OC2=O (configuration not stated) | -16.8% (inactive) |  |  |
| CC1=C(C(=O)OCc2ccccc2)C(c2ccc(-c3ccccc3)cc2)NC(=O)N1CCCCCC(=O)O (configuration not stated) |  |  | inactive |
| Nc1nccn2c(C3CCC(C(=O)O)CC3)nc(-c3cc4cccc(Cl)c4[nH]3)c12 (configuration not stated) |  | inactive |  |
| C=CC/C=C\C/C=C\CCCCCCCc1cccc(O)c1C(=O)O | 0.592% [at 27.7 µM] (inactive) |  |  |
| Nc1ccc(/C=C/C(=O)NCc2cc3cc(-c4ccc(C(=O)N5CCC(F)(F)CC5)cc4)cc(-c4ccc(F)cc4)c3o2)cn1 |  |  | inactive |
| CC(C)c1cc(C(=O)N2CC[C@@H](NC(=O)C3CC3)C2)n[nH]1 | 1.93% (inactive) |  |  |
| COc1cc(-c2ncn(/C=C\C(=O)OC(C)C)n2)cc(C(F)(F)F)c1 |  |  | inactive |
| O=C(c1ccc(/C=C/c2n[nH]c3ccccc23)cc1)N1CCNCC1 |  |  | inactive |
| CNC(=S)NS(=O)(=O)c1cc(CCNC(=O)c2cc(Cl)ccc2OC)ccc1OC |  | 12.8 µM (active) |  |
| CO/N=C(/C(=O)N[C@@H]1C(=O)N2C(C(=O)O)=C(Cn3ccc(=N)n3CCO)CS[C@H]12)c1csc(N)n1 |  | 8.06 µM (active) |  |
| Cn1cncc1C(N)(c1ccc(Cl)cc1)c1ccc2c(c1)c(-c1cccc(Cl)c1)cc(=O)n2C (configuration not stated) |  |  | inactive |
| CC(C)C1=CC2C(CC[C@]2(C)O)[C@](C)(O)CC1 (some centres not stated) |  |  | inactive |
| C=C[C@H]1[C@H](O[C@@H]2O[C@H](CO)[C@@H](O)[C@H](O)[C@H]2O)OC=C(C(=O)OC)[C@H]1C/C=C(/C=O)[C@@H]1C(C(=O)OC)=CO[C@@H](O[C@@H]2O[C@H](CO)[C@@H](O)[C@H](O)[C@H]2O)[C@@H]1C=C | -8.25% [at 15.3 µM] (inactive) |  |  |
| Cc1ccc(NC(=O)Nc2cc(C(F)(F)F)ccc2F)cc1Nc1ccc2c(c1)NC(=O)/C2=C\c1ccc[nH]1 |  | inactive |  |
| C/C=C/C=C/C(=O)N1CC[C@]23c4ccccc4N[C@H]4N(C)c5cccc6c5[C@@]42CCN([C@H]6C2OC2(C)C)[C@H]13 (some centres not stated) |  |  | inactive [at 27.7 µM] |
| Cc1nc2sc(C(=O)NCc3ccncc3)c(N)c2c(C)c1Cl |  | 12.8 µM (active) |  |
| C=C1C(O)CC2C(C(=O)O)=COC(O[C@@H]3O[C@H](COC(=O)/C=C/c4ccc(O)cc4)[C@@H](O)[C@H](O)[C@H]3O)C12 (some centres not stated) |  |  | inactive [at 27.7 µM] |
| Cc1cc(N(C)C)ccc1-c1nc2ccc(-c3nc4ccc(N5CCN(C)CC5)cc4[nH]3)cc2[nH]1 | -18.1% (inactive) |  |  |
